Test results taken from PubChem BioAssay AID504332 (National Center for Advancing Translational Sciences (NCATS), 2011).
Among all 350,000 compounds or so, about 31,000 (8.9%) were called active. About 15% were inconclusive and are not listed. Many of the other results were omitted from the sample, so actives are more common in it than they were. A number with no mark means an inactive call. Calls follow the shape of the dose curve; as a rule, active = well fitted inhibition curve with a large enough effect; inconclusive = small, poorly fitted or top-dose-only effect; inactive = no such curve, though single readings can be large or run the other way.

These compounds were tested against Histone-lysine N-methyltransferase EHMT2 (Homo sapiens) (UniProt Q96KQ7) (assay: qHTS Assay for Inhibitors of Histone Lysine Methyltransferase G9a). Conditions: G9a H3K9 monomethylation, AlphaScreen, 2 h; series mostly up to 59 µM; activity, negative = inhibition: at the top concentration.
Sequence of Histone-lysine N-methyltransferase EHMT2 (Homo sapiens) (Q96KQ7 913-1193 limits assumed): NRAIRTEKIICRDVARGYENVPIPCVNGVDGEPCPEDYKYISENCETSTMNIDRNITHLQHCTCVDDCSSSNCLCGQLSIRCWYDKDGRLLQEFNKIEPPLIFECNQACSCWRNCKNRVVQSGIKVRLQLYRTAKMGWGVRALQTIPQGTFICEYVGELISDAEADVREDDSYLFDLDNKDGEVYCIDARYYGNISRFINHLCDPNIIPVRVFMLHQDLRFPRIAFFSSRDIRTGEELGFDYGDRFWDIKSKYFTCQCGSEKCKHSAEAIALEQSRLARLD
Procedure, shortened: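 Signal arises when biotinylated H3K9 peptide, once monomethylated, bridges streptavidin donor and antibody-captured acceptor beads. Enzyme at 20 nM was preincubated 15 min with test compounds; peptide 500 nM and SAM 20 uM then reacted for 2 h.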
% is scaled to controls: 0 for no effect and ±100 for the full control effect; potency is read from the fitted curve at half-maximal effect.
Also: nearly all actives have a fitted effect of over 75% in size.

SMILES | activity, negative = inhibition | Potency
CCCNC(=O)CSc1nc(Cc2ccccc2)nc2ccccc12 | 13.1% [at 102 µM] | 
Nc1cc(N)nc(SCC(=O)Nc2cccc(S(=O)(=O)N3CCCCC3)c2)n1 | -10.4% | 
Clc1c(OCCCn2ccnc2)ccc2ccccc12 |  | 79.4 µM (active)
CN1CCN(Cc2c(O)ccc3c2oc(=O)c2ccccc23)CC1 | -28% [at 2.33 µM] | 
O=C(Nc1cccc(S(=O)(=O)N2CCCCC2)c1)c1ccc2c(c1)OCO2 |  | 1 µM (active)
CC(=O)N1c2ccccc2CC1C(=O)N1CCN(c2ccc(F)cc2)CC1 (configuration not stated) | 19.9% | 
Cc1cc(-c2ccc(C)c(S(=O)(=O)N3c4ccccc4CC3C)c2)on1 (configuration not stated) | -1.74% | 
C=CCn1c(SCC(=O)NC(=O)Cc2ccccc2)nc2ccccc2c1=O | 24.2% [at 12.7 µM] | 
COc1ccc(C(C#N)(CC(=O)O)c2cnccn2)cc1OC (configuration not stated) | 3.29% [at 2.33 µM] | 
COc1cccc(NC(=O)CN2C(=O)c3ccccc3Sc3ncccc32)c1 | -3.8% | 
O=C(CSc1n[nH]c(-c2ccccc2)n1)N1CCCCC1 | 3.52% | 
COc1ccc(N(C(=O)c2cccnc2)S(=O)(=O)c2ccc(OC)c(OC)c2)cc1 | 13.8% [at 102 µM] | 
CCCCCCCNC(=O)C1(CC2CC(c3cccc(Br)c3)=NO2)CCN(C(=O)c2cc(OCC)c(OCC)c(OCC)c2)CC1 (configuration not stated) | -31.9% [at 2.33 µM] | 
O=S(=O)(Nc1ccc(-c2ccc(N3CCOCC3)nn2)cc1)c1cc(Cl)ccc1Cl | -28.8% [at 2.33 µM] | 
CC1(c2ccccc2)NC(=O)N(CC(=O)Nc2cc(Cl)ccc2N2CCOCC2)C1=O (configuration not stated) | 22.3% [at 0.501 µM] | 
CCc1ccccc1NC(=O)CSc1nc(C)c(C(=O)Nc2ccccc2)c(-c2ccc(Cl)cc2)c1C#N | 24.8% | 
CCCOC(=O)Nc1sc2c(c1C(=O)OCC)CCC2 | 18% [at 102 µM] | 
CCc1ccc(NS(=O)(=O)c2ccc3[nH]cc(C(=O)NCCc4cccc(C)c4)c(=O)c3c2)cc1 | -19.8% | 
O=C(Nc1ccc(Br)cc1)c1cc2nc(-c3ccccc3)cc(-c3ccccc3)n2n1 | 29.5% | 
COCCN1C(=O)C(=O)/C(=C(/O)c2ccc(S(=O)(=O)N3CCOCC3)cc2)C1c1ccc(OC)c(OC)c1 (configuration not stated) | -13% [at 102 µM] | 
O=C(NNC(=O)C1CCC1)c1ccccc1 | 24.7% [at 12.7 µM] | 
COc1ccc(OC)c(NC(=O)CSC2=Nc3ccccc3C3=NC(CC(=O)NCCc4ccccc4)C(=O)N23)c1 (configuration not stated) | -2.77% | 
O=C(CSc1n[nH]c(-c2cccnc2)n1)Nc1ccc(Cl)cc1 | 27.2% [at 102 µM] | 
COc1cc(OC)cc(C(=O)NNC(=O)CCOc2ccccc2OC)c1 | 10.9% | 
Cc1cc(C)cc(NC(=S)NCc2ccc(F)cc2)c1 |  | inactive

SMILES | activity, negative = inhibition | Potency
Cc1ccnc(N2CCCC(C(=O)NC3CC3)C2)n1 (configuration not stated) | -9.69% | 
CCN(CC)S(=O)(=O)c1cc(C(=O)Nc2ccccn2)ccc1C | -27.2% [at 12.7 µM] | 
CCc1ccccc1NC(=O)CSc1nnc([C@@H](NC(=O)OC(C)(C)C)C(C)C)o1 | 10.1% [at 2.33 µM] | 
CCn1c(CN2CCC(C)CC2)nc2cc(NC(=O)c3ccccc3[N+](=O)[O-])ccc21 |  | inactive
COc1ccc(N2C(=O)C3C(C2=O)C(C(=O)c2ccccc2)N2CCCC32)cc1 (configuration not stated) |  | 10 µM (active)
Cc1cc(C(=O)COc2ccc(Br)cc2F)c(C)n1C1CC1 | -8.88% | 
Cc1cc2c(c(=O)n1Cc1ccccc1)C1O[C@](CCCCN3C(=O)c4ccccc4C3=O)(Cc3ccccc31)O2 | -0.249% [at 2.33 µM] | 
S=C(NC1CCCCC1)NN1CCOCC1 |  | 50.1 µM (active)
CC(=O)c1ccc(Cc2ncc(C(F)(F)F)cc2Cl)s1 | -41.4% | 
Cc1ccc(N2C(=O)CC(NCc3ccc4c(c3)OCO4)C2=O)cc1Cl (configuration not stated) |  | 39.8 µM (active)
COc1ccc2c(-c3ccccc3)cc(SCC(=O)N(C)C3CCS(=O)(=O)C3)nc2c1 (configuration not stated) | -40.4% | 
COc1ccccc1CNC(=O)COn1nnc2ccc(S(=O)(=O)N3CCOCC3)cc21 | -27.8% [at 102 µM] | 
CC(C)OCCCNc1nc2c(c(=O)n(Cc3ccccc3F)c(=O)n2C)n1C |  | 22.4 µM (active)
CN1CCN(c2ccc(NC(=O)c3ccccc3)cc2)CC1 | -20.6% [at 102 µM] | 
Cc1ccc(NC(=O)Cn2nnc3sc4c(c3c2=O)CCC(C)C4)cc1 (configuration not stated) | -5.2% | 
Cc1ccccc1CNC(=O)C1CCCN(S(=O)(=O)N(C)c2ccc(F)cc2)C1 (configuration not stated) | -0.195% | 
Cc1ccc(NC(=S)N(CCCN2CCC(C)CC2)Cc2ccco2)cc1 |  | inactive
CC(C)c1ccc(C2C(C(=O)c3ccco3)=C(O)C(=O)N2CC2CCCO2)cc1 (configuration not stated) |  | 44.7 µM (active)
O=C1COc2ccc(C(=O)CSc3ccc(Br)cc3)cc2N1 | 8.05% [at 12.7 µM] | 
COc1ccccc1Nc1nc(N)nc(N)c1S(=O)(=O)c1ccccc1 | 27.8% | 
CCOc1ccccc1NC(=O)CN1CCN(S(=O)(=O)c2ccc(Br)cc2)CC1 | -10.2% | 
O=C1C(=O)N(CCN2CCOCC2)C(c2ccccn2)/C1=C(/O)c1ccc(Cl)cc1 (configuration not stated) |  | 7.94 µM (active)
C=CCn1c(SCc2cccc(F)c2)nc2cc(C(=O)N3CCC(C(N)=O)CC3)ccc2c1=O | -26% [at 102 µM] | 
COc1ccc2c(CNCCc3ccccc3C)c(C(=O)O)n(Cc3ccccc3C)c2c1 | -17.1% | 
CCOc1cc(/C=C2\C(=N)N3N=C(C)SC3=NC2=O)ccc1OCCOc1ccccc1 | -11.6% [at 102 µM] | 

SMILES | activity, negative = inhibition | Potency
O=C(CC1N=C2c3ccccc3N=C(SCc3ccc(F)cc3)N2C1=O)NCc1cccs1 (configuration not stated) | 3.62% | 
CC(C)(C)c1ccc(OC2=CS(=O)(=O)c3ccccc32)cc1 | -27.5% [at 102 µM] | 
Cc1cc(C)cc(N)c1 | 2.02% [at 0.501 µM] | 
COc1ccc(NS(=O)(=O)c2cc(NC(=O)COc3ccccc3F)ccc2OC)cc1 | 30.6% [at 12.7 µM] | 
CN(CCNC(=O)c1cc2c(-c3ccccc3F)nn(C)c2s1)C1CCCCC1 | -14.4% [at 102 µM] | 
O=C(C1CCC(=O)N(C2CC2)C1)N1CCN(c2ccc(Cl)cc2)CC1 (configuration not stated) | 20.8% [at 102 µM] | 
COc1cccc(N2CCN(CC(=O)Nc3ccnn3C3CCCC3)CC2)c1 | 3.38% [at 12.7 µM] | 
CCOC(=O)c1sc(=S)n2c1[nH]c(=O)c1ccc(C(=O)OC)cc12 |  | 7.94 µM (active)
O=C(CSc1oc(-c2ccco2)nc1S(=O)(=O)c1ccc(Cl)cc1)c1ccccc1 | -1.32% | 
CCN(c1ccccc1)S(=O)(=O)c1ccc(OCC(=O)N2CCCC2)cc1 | 12.7% [at 2.33 µM] | 
COc1ccc(CNC(=O)c2ccc3c(c2)nc2n3CCOC2)c(OC)c1 | 1.96% | 
CCCc1ccc(OCC(=O)NNC(=S)NC(=O)c2ccco2)cc1 |  | 2.24 µM (active)
COc1ccccc1C1=Nc2cccc3cccc(c23)N1 | 39.6% [at 0.501 µM] | 
COc1cccc(CNC(=O)COC(=O)CN2C(=O)NC3(CCCCC3C)C2=O)c1 (configuration not stated) | 7.7% [at 12.7 µM] | 
O=C(CNC(=O)c1ccc(Cl)cc1Cl)NCC(=O)Nc1ccccc1N1CCOCC1 |  | 89.1 µM (active)
O=C(c1cc(C(=O)N2CCN(c3ccc(F)cc3)CC2)cc([N+](=O)[O-])c1)N1CCN(c2ccc(F)cc2)CC1 | 1.74% [at 0.501 µM] | 
O=C(Nc1nnc(C2=COCCO2)o1)c1ccc([N+](=O)[O-])s1 |  | 44.7 µM (active)
Cc1ccc(CNC(=O)CCC(=O)N2Cc3ccccc3Oc3ncccc32)cc1 | -18.3% | 
COc1ccccc1-n1c(-c2cc(-c3ccco3)[nH]n2)n[nH]c1=S |  | 2.82 µM (active)
C=CCN1C(=O)c2ccc(C(=O)N3CCC(C(=O)OCC)CC3)cc2C1=O | -24% [at 102 µM] | 
COc1cc(C(=S)NC2CCCCC2)ccc1O |  | 35.5 µM (active)
Cc1nnc(SCC(=O)N2CCc3ccccc32)n1-c1ccccc1 | -14.8% | 
Cc1cccc(C(CC(=O)NCC2(c3ccccc3)CCCC2)c2ccccc2)c1O (configuration not stated) | 1.08% | 
CCCCN(C)CCCNC(=O)CN1N=C(c2ccc(OC)cc2)CCC1=O | -8.59% | 
COc1ccc(CNC(=O)c2cc3c(=O)[nH]c4ccccc4c3s2)cc1 | 10.3% | 

SMILES | activity, negative = inhibition | Potency
COc1cc(OC)cc(C(=O)Nc2nnc(SCC(=O)NCC3CCCO3)s2)c1 (configuration not stated) | 3.54% | 
CCOC(=O)c1ccc(NC(=O)Cn2c(=O)cc(C)c3c(C)nn(-c4cccc(F)c4)c32)cc1 | 11.2% | 
Cc1[nH]n(C(N)=S)c(=O)c1N=Nc1ccc(Cl)cc1Cl |  | 44.7 µM (active)
CC(NC(=O)c1ccccc1SCC(=O)N1CCCC1)c1ccccc1 (configuration not stated) | -21.2% [at 102 µM] | 
Cc1ccc(S(=O)(=O)N2CCC(C(=O)NCCC3=CCCCC3)CC2)cc1C | 15.2% [at 0.501 µM] | 
O=C(Nc1ccccc1C(=O)N1CCOCC1)c1ccc(Cl)cc1 | -23.7% [at 102 µM] | 
CSc1ccc(S(=O)(=O)NCc2ccc(Cl)cc2)cc1 | 15.9% [at 12.7 µM] | 
CCCC12CN3CC(C)(CN(C1)C3c1ccccc1Cl)C2=O (configuration not stated) | -38% | 
CCc1ccc(NC(=O)CN2C(=O)C(c3ccccc3)=NC23CCCCCC3)cc1 | 9.48% | 
Cn1c(N)cc(-c2ccc(F)cc2)c(C#N)c1=O | 6.89% [at 102 µM] | 
CCOc1ccc(N2C(=O)/C(=C/c3ccc(C)o3)N(C)C2=S)cc1 |  | 3.55 µM (active)
Cc1cc(C)cc(NC(=O)c2cnc3sc(N4CCCC4)nn3c2=O)c1 | 4.91% | 
CN1CCN(c2nc3c(c(=O)[nH]c(=O)n3C)n2Cc2cccc3ccccc23)CC1 |  | 25.1 µM (active)
CCOCCCNC(=O)c1cn(CC)c2ccc(S(=O)(=O)N3CCc4ccccc4C3)cc2c1=O | -4.51% | 
COc1ccc(C(=O)N2CCN(c3ccc(C(C)=O)cc3F)CC2)cc1S(=O)(=O)NC1CC1 | 15.5% [at 2.33 µM] | 
CCOc1cccc(NC(=O)C2CCCN(S(=O)(=O)c3ccc(OC)cc3)C2)c1 (configuration not stated) | -28.2% [at 102 µM] | 
CCN1CCN(C(c2cccnc2)c2cc(Cl)c3cccnc3c2O)CC1 (configuration not stated) |  | 1.12 µM (active)
COc1ccc(C(=O)NCC(c2ccco2)N2CCc3ccccc32)cc1OC (configuration not stated) | -2.6% [at 0.501 µM] | 
c1ccc(-n2ncc(-c3nn[nH]n3)n2)cc1 |  | 50.1 µM (active)
O=C(Nc1ccc(F)cc1)N1CCCC(c2nc3c(nnn3Cc3ccccc3Cl)c(=O)[nH]2)C1 (configuration not stated) | 0.052% [at 102 µM] | 
COc1ccc(Nc2ncnc3ccc(Br)cc23)c(OC)c1 | 29.9% [at 102 µM] | 
CCc1nc2cccnc2n1-c1ccc(CC(=O)Nc2c(C)cccc2C)cc1 | -10.5% | 
